Compounds without any hit were thinned out: in the full panel of roughly 83,000, 20% have a hit.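 Single-concentration screen, 48 h exposure, 96-well plates. Endpoint: percent growth. Below 10 = active.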 Unmarked numbers belong to inactive results. Calls of active or inactive are those of the source.
test system: HL-60(TB) leukemia; experiment: NCI-60 one-dose screen, 48 h (100 = growth as untreated, 0 = no growth, -100 = all killed); settings: 10 µM unless noted

| Compound | growth |
| --- | --- |
| NCCNc1nc(Nc2ccc(-c3nc4ccccc4[nH]3)cc2)c2cn[nH]c2n1 | 91.9% |
| O=c1[nH]c(N2CCOCC2)nc2scc(-c3ccccc3)c12 | 103% |
| Nc1ccc(C(=O)Nc2cccc(C(=O)Nc3ccc4c(O)c(N=Nc5ccc(N=Nc6ccc(S(=O)(=O)O)cc6)cc5)c(S(=O)(=O)O)cc4c3)c2)cc1 | 89.1% |
| COc1cc(-c2nn(-c3cccc(NC(=O)CCNc4ccc(N5CCOCC5)cc4)c3)cc2-c2ccncc2)ccc1Cl | 8.36% (active) |
| Cc1c(Cl)cccc1NC(=O)c1sc2nc3c(cc2c1N)CN(Cc1ccccc1)CC3 | -22.9% (active) |
| COC(=O)[C@@H]1CCCN1C(=O)[C@@H]1CCCN1C(=O)[C@@H](Cc1c[nH]c2ccccc12)NC(=S)Nc1cc(C(F)(F)F)cc(C(F)(F)F)c1 | 11.1% |
| N#CCCc1c[nH]c2ccccc12 | 99.3% |
| CCCCCCOc1ccc(/C=C/C(=O)c2ccc(B(O)O)cc2)cc1 | 18.5% |
| O=c1nc(NO)[nH]c(=O)n1Cc1ccccc1 | 105% |
| COc1cc(Cc2cc(-c3ccc(Cl)cc3)n[nH]c2=O)ccc1O | 93.5% |
| N#CC1=C(N)Oc2c(ccc3ccccc23)C1c1ccccc1 (stereo not given) | -22.3% (active) |
| CCN(CC)CCCC(C)Nc1ccnc2cc(Cl)c(SCc3ccccc3)cc12 (stereo not given) | -64.8% (active) |
| CC1(C)N=c2cc3c(cc2N1c1ccc(Cl)cc1)=Nc1ccccc1N3c1ccc(Cl)cc1 | -40.4% (active) |
| Nc1nc(Nc2ccc([N+](=O)[O-])cc2O)nc(C(Cl)(Cl)Cl)n1 | 6.38% (active) |
| O=C(c1ccccc1)N(CCCl)C(=O)N(CCCl)C(=O)c1ccccc1 | 90.6% |
| CN=c1ccc2nc3ccc(N)cc3sc-2c1 | -27.1% (active) |
| COc1ccc(C2OCC(C)(C)CO2)cc1OC | 100% |
| Nc1ccccc1C#Cc1ccccc1C#Cc1ccc(OCCCCCCOc2ccc(C#Cc3ccccc3C#Cc3ccccc3N)cc2)cc1 | 110% |
| Cc1ccc(-c2nc([P+](c3ccccc3)(c3ccccc3)c3ccccc3)c(N3C[C@H]4C[C@H](C3)c3cccc(=O)n3C4)o2)cc1 | 36.7% |
| NS(=O)(=O)c1ccc(N=Nc2c(O)n(Cc3ccccc3)c3ccc(Cl)cc23)cc1 | 95% |

| Compound | growth |
| --- | --- |
| CCN(CC)C(=S)SSC(=S)N(CC)CC | 73.7% |
| NC(N)=Nc1cc2ccccc2c2ccccc12 | 46.4% |
| O=C(NCO)c1ccccc1 | 94.4% |
| N[C@@H](CO)C(=O)O | 106% |
| C#CCNC(=S)N/N=C(\C)c1ccccn1 | -18.6% (active) |
| C=CCc1cc(Nc2c3ccc(Cl)cc3nc3ccc(OC)cc23)cc(CN(CC)CC)c1O | -17% (active) |
| CC1SC(c2ccc(Cl)cc2)N(CCc2cccs2)C1=O (stereo not given) | -3.88% (active) |
| CCC1CCc2nc3sc(C(=O)Nc4cccc(C)c4)c(N)c3cc2C1 (stereo not given) | 55.7% |
| Clc1nccc2c(-c3csc(-c4c[nH]c5ccccc45)n3)c[nH]c12 | 29.4% |
| CN1C(=O)/C(=C\c2nc([P+](c3ccccc3)(c3ccccc3)c3ccccc3)c(N3CCOCC3)o2)SC1=S | -15.1% (active) |
| CC(=O)NC(CCC(=O)c1ccccc1)C(=O)O (stereo not given) | 75.9% |
| COc1cc(/C=C/C(=O)CC(=O)/C=C/c2ccc(OC(=O)CCNC34CC5CC(CC(C5)C3)C4)c(OC)c2)ccc1OC(=O)CCNC12CC3CC(CC(C3)C1)C2 | -24% (active) |
| COC1=CC=CC2(OC)C3(O)CCCc4cccc(c43)N3C(=O)COC132 (stereo not given) | 98.6% |
| CCN(C(=O)N1CCN(c2cc3c(cc2F)c(=O)c(C(=O)O)cn3C2CC2)CC1)c1nc(-c2ccccc2)cs1 | -34% (active) |
| COc1cccc(NC(=O)c2sc3nc(C)c(C(O)c4ccccc4)cc3c2N)c1 (stereo not given) | -52% (active) |
| COc1cc(/C=C/C(=O)/C=C/c2ccc(-n3ccnc3)cc2)ccc1O | 36.2% |
| Cn1cc(C(=O)c2nc(-c3c[nH]c4ccc(Br)cc34)no2)c2cc(F)ccc21 | 94.7% |
| N#C/C(=C\c1c(-c2ccccc2)[nH]c2ccccc12)S(=O)(=O)c1ccccc1 | -4.39% (active) |
| CCOC(=O)C1=C(c2ccccc2)N=C2SC=C(c3cccc([N+](=O)[O-])c3)N2C1c1ccc(O)cc1 (stereo not given) | 107% |
| Cc1nc2ccccc2c(N)c1-c1cc(C)c2c(C)nc3ccccc3c2n1 | -66.5% (active) |

— PubChem BioAssay (NCI)
